# Screening results: PubChem, several laboratories
# PERK inhibitor: blocks human PERK kinase; Q9NZJ5; CHO PERK-DD fusion, SEAP luminescence translation reporter; inhibition, % at 5.6 µM; actives 0.17% (n = 220,000); AID 1416;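 active = inhibition above the mean inhibition of all tested compounds plus 3 SD, set separately per screening campaign, cut at about 2.9% in these data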;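 also: PERK kinase domain activated by AP20187 dimerizer at 100 nM; 0% = DMSO with dimerizer and 100% = rapamycin at 8.4 µM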
# PGE2 EP2 inh: EP2 receptor (human) inhibition; C6 glioma cells expressing human EP2, cAMP TR-FRET; cells stimulated with saturating PGE2; inhibition, % at 25 µM; actives 0.52% (n = 260,000);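 active = percent inhibition above 40 after rounding to a whole number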;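 also: rat C6 glioma host cells with rolipram phosphodiesterase inhibitor present; the protocol text gives 20 µM as final concentration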
# EP2 modulator: modulates human prostaglandin E2 receptor EP2 signaling; induction, % at 25 µM; AID 940; P43116; actives 0.83% (n = 260,000); EP2-expressing cells, cAMP HTRF FRET, PGE2 co-stimulation;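 active = compounds whose cAMP rise, as percent of the full-agonist control response, exceeds 60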;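 also: rat C6 glioma line stably carrying human EP2 under a CMV promoter; the protocol text gives 20 µM as final concentration; 100% = response of wells given 1 µM PGE2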
# eIF4E-4G inh: inhibitors of eIF4E and eIF4G interaction in translation initiation; TR-FRET eIF4E-eIF4GI(517-606) binding, 2 h; actives 0.37% (n = 220,000); P63073+Q04637; inhibition, % at 21.7 µM;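 active = inhibition above about 30%, limit read from the data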;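 also: 0% = full FRET control wells and 100% = background wells lacking eIF4GI fragment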
# Target sequence (P63073 whole entry, looked up, the tested form may be a part): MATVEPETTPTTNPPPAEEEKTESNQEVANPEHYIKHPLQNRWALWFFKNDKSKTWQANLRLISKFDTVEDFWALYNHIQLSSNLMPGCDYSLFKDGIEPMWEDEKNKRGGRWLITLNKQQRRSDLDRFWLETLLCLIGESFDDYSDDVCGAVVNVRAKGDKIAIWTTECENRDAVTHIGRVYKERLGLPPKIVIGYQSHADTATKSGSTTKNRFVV
# Target sequence (Q04637 whole entry, looked up, the tested form may be a part): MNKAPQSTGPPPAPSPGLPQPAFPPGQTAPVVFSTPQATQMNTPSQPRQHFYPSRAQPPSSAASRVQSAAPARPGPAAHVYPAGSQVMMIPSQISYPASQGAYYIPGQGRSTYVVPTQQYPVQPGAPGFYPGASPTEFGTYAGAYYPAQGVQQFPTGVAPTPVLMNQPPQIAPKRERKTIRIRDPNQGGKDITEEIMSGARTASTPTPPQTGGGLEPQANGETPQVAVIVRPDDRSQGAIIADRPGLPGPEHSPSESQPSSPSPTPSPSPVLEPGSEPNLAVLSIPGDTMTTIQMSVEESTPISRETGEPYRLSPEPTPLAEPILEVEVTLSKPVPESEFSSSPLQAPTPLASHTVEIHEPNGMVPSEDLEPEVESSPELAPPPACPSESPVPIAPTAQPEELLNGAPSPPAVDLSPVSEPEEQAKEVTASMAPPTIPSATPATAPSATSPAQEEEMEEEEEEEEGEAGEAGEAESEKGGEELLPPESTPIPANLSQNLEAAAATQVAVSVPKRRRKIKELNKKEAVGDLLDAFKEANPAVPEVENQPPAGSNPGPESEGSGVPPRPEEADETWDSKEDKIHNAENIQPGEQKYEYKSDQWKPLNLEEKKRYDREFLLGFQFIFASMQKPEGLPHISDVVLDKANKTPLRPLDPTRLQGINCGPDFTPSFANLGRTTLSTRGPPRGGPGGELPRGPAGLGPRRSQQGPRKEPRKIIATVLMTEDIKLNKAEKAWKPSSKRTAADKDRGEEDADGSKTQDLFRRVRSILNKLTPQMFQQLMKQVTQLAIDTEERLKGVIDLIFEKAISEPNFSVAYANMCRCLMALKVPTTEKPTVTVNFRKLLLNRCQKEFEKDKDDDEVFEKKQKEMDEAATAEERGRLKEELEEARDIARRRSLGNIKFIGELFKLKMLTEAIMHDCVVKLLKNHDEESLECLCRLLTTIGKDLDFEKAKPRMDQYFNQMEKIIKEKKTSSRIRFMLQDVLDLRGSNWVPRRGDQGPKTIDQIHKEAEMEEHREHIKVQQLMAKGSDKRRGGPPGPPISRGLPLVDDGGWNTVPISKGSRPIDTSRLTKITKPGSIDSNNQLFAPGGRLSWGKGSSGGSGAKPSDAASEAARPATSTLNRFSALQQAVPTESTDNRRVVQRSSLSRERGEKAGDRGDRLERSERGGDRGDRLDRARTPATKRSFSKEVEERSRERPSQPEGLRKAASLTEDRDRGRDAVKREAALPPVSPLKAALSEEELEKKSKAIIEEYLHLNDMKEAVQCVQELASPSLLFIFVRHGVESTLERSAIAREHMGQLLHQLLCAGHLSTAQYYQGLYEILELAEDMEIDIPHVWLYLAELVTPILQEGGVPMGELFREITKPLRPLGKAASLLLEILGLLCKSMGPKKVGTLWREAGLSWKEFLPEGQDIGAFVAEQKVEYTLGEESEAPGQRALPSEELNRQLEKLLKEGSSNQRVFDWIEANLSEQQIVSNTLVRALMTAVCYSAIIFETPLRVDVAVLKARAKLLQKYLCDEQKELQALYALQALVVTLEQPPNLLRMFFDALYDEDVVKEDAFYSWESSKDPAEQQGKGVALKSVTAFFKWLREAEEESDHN
# Numbers without * were called inactive; . = not tested or not shown; ! = not active in a repeat; [ ] = dose if it differs, or a comment. This is a sample that favours compounds with a hit; in the whole collection about 1.8% have one here.
SMILES,PERK inhibitor,PGE2 EP2 inh,EP2 modulator,eIF4E-4G inh
Cn1nc(C(F)(F)F)c(-c2ccccc2)c1NC(=O)CCC(=O)O,3.5*,8,-3,-1
Cc1cc(C)nc(NS(=O)(=O)c2ccc(NC(=S)NC(=O)c3ccc(F)cc3)cc2)n1,.,28,-130,.
CCN(CC)S(=O)(=O)c1ccc(OC)c(NC(=O)Cc2cccs2)c1,-1,9,5,34*
Nc1nc(Nc2ccccc2)nc(NCc2ccccc2)c1[N+](=O)[O-],-2,5,38,4
COC(=O)c1ccc(N)cc1O,-1,12,27,0
C=CCc1ccc(-c2ccc(I)cc2)nc1,.,13,13,.
Oc1cccc(Nc2nc(N3CCOCC3)nc(N3CCOCC3)n2)c1,.,10,-34,.
Nc1cc2nc[nH]c2cc1N,1,2,-14,36*
CC(C)Cc1csc(NC(=O)c2ccc(Br)cc2)c1C(=O)O,3.2*,12,-43,3
COC(=O)c1c(NC(=O)c2cccc(C)c2)sc(C(=O)NC2CCCCC2)c1C,.,3,-7,.
O=C(O)C[C@H](NC(=O)CP(=O)(O)O)C(=O)O.[NH-][C@@H]1CCCC[C@H]1[NH-].[Pt],.,40*,9,.
O=C(O)c1c(Cl)c(Cl)c(Cl)c(Cl)c1C(=O)Nc1ccc2cn[nH]c2c1,.,58*,-4,.
COc1ccc(Cl)cc1NC(=O)CSc1nc2sc(C)c(C)c2c(=O)[nH]1,.,28,-46,.
Nc1ccc2nc(-c3cc(Cl)c(N)c(Cl)c3)[nH]c2c1,0,17,-53,39*[fluorescence artefact?]
Cc1cc(C)c2c(NCc3ccc(F)cc3)n[nH]c2n1,.,8,-62,.
CC(C)=Cc1oc2ccc([N+](=O)[O-])cc2c1N1CCOCC1,1,5,64*,2
c1ccc(C[n+]2cccc(-c3cc4ccccc4[nH]3)c2)cc1,.,59*,-32,.
CCc1ccc(S(=O)(=O)Nc2ccc(O)c3c(=O)cc(-c4ccccc4Cl)oc23)cc1,.,20,44,-4
Nc1ccn([C@H]2O[C@H](COC(=O)C34CC5CC(CC(C5)C3)C4)[C@@H](O)[C@@H]2O)c(=O)n1,.,51*,2,.
CCSc1nc2c(c(=O)n(C)c(=O)n2C)n1Cc1cccc2ccccc12,.,13,72*,.
Clc1ccc(N=c2ssnc2Cl)cc1,0,110*,-68,31*[fluorescence artefact?]
Cc1nnc(N2C(=O)C(O)=C(C(=O)c3ccco3)C2c2ccc(C(C)(C)C)cc2)s1 (centres undefined),-1,57*,12,-4
CCCc1nc2cc(NC(=O)c3cc(-c4ccccn4)n[nH]3)ccc2n1C,.,2,-56,.
CC(C)CC(=O)Nc1ccc2ccccc2c1,3.2*!,7,-12,-4
CC12CCC(C(=O)N(Cc3ccccc3)Cc3ccccc3)(OC1=O)C2(C)C (centres undefined),-1,18,61*,-5
SMILES,PERK inhibitor,PGE2 EP2 inh,EP2 modulator,eIF4E-4G inh
O=C(O)C1C2C=CC(C2)C1C(=O)NCCCN1CCOCC1 (centres undefined),3.0*,20,16,-1
CC(C)Cc1csc(NC(=O)C(C)C)c1C(=O)O,0,11,-2,-3
Oc1nc(Nc2ccccc2)sc1/C=C1\C=Nc2ccccc21,-1,72*,-64,5
Cc1cc(C)c2[nH]c(=O)c(CN(C(=S)NCCCN(C)C)C3CCCC3)cc2c1,.,5,-58,.
CCOc1ccc(-c2nnn(CC(=O)Nc3nc(C)cs3)n2)cc1,.,10,-98,.
CN(C)CCNC1CS(=O)(=O)CC1O (centres undefined),.,11,9,.
CCOc1cc(C(N)=O)cc(OCC)c1OCC,1,14,11,2
CCCc1nc2ccccc2c(=O)n1N,3.6*,12,10,5
O=C(C1CCN(Cc2cc(Cl)ccc2O)CC1)N1CCN(Cc2ccccc2)CC1,-1,.,6,82*
O=c1[nH]c(C2CC2)nc2ccccc12,.,11,-4,.
CCCCC1=CC2=CC(=O)C(C)(OC(=O)CC)C(=O)C2=CN1Cc1ccccc1 (centres undefined),.,17,1,0
O=C(Cn1ncc2cccn2c1=O)N1CCC(Cc2ccccc2)CC1,.,5,-3,.
O=C(CCCN1C(=O)/C(=C/c2ccccc2)SC1=S)Nc1cccc(O)c1,0,70*,-80,1
COc1ccc(OCc2nnc(SCC(=O)N3CCOCC3)n2-c2ccc(C)cc2)cc1,.,7,-5,.
COc1ccc([C@@H]2CN(C(=O)c3ccc4c(c3)OCCO4)C[C@H]2C(=O)O)cc1,.,3,10,.
Cc1nc2ccc(NC(=O)c3cc([N+](=O)[O-])cc([N+](=O)[O-])c3Cl)cc2s1,-1,121*,-2,-3
CCOC(=O)CSc1nnc(CSc2nc(C)cc(C)n2)n1Cc1ccco1,0,7,5,136*[fluorescence artefact?]
O=C1[C@@H]2[C@H](C(=O)N1CN1CCSCC1)[C@H]1[C@@H]3C=C[C@@H]([C@@H]4C(=O)N(CN5CCSCC5)C(=O)[C@@H]34)[C@@H]21,.,45*,15,.
Cc1nsc(N)c1C(=O)O,3.4*,8,-10,-4
COc1ccc(Nc2nc3c(C)cccn3c(=O)c2C=NCc2ccccc2)cc1,1,3,64*,-3
CCN(CC)c1ccc(NC(=O)CSc2ccsc2[N+](=O)[O-])c(C)c1,0,6,-13,3
CCOc1cc(S(=O)(=O)n2c(C)nc3ccccc32)ccc1Cl,.,10,80*,.
CCOC(=O)/C(C#N)=C/c1ccc(OC(=O)c2ccccn2)cc1,0,5,16,31*
COC(=O)c1sc2ncccc2c1OCc1cccc(Cl)c1,0,6,51,-4
O[N+]1=CC=CCC1=S.On1ccccc1=S.[Zn],.,118*,-38,.
SMILES,PERK inhibitor,PGE2 EP2 inh,EP2 modulator,eIF4E-4G inh
O=C(C1=C(O)C(=O)N(Cc2ccco2)C1c1cccnc1)c1cc2ccccc2o1 (centres undefined),1,47*,53,5
Cc1ccc(C)c2[nH]c(=O)c(CC(C#N)C(=O)Nc3ccc(F)cc3)cc12 (centres undefined),.,12,-5,.
COc1ccccc1NC(=O)N1C2CCC1CC(O)(c1cccnc1)C2 (centres undefined),.,9,-8,.
O=C(O)CSc1ncnc2scc(-c3ccccc3)c12,0,15,-1,-1
O=C(NCc1ccccc1)c1ccc(-c2ccccc2C(F)(F)F)o1,1,8,13,4
CC1(C)CC(=O)C2=C(C1)OC1=C(C(=O)CC(C)(C)C1)C2c1ccc(O)cc1O,2,98*,-39,8
CCOC(=O)C1(C)C=C(Nc2ccccc2)C(=O)N1c1ccccc1 (centres undefined),1,7,62*,0
C=CCn1c(-c2ccccc2)cc(SC)c(C#N)c1=O,1,13,60,2
Cc1ccc(N2CCCC2=O)cc1S(=O)(=O)Nc1ccc(Cc2ccncc2)cc1,.,5,-63,.
CCNc1nc(Oc2ccc(F)cc2)cc(C(F)(F)F)n1,0,2,53,-4
Cn1cnc([N+](=O)[O-])c1Sc1nc(N)nc2c1ncn2[C@@H]1C[C@H](O)[C@@H](CO)O1,.,48*,13,.
